# Measurements from publication PMC7862700, “An all-to-all approach to the identification of sequence-specific readers for epigenetic DNA modifications on cytosine”.
# Assays:
# Assay in all cases: DAPPL (digital affinity profiling via proximity ligation, sequencing); 10 mM Tris-HCl pH 7.5, 50 mM NaCl, 1 mM DTT, 4% glycerol, room temperature, 30 min; GST-TFs on glutathione beads, 16-mer random dsDNA library, 0.1% formaldehyde crosslink after washing; high values mean tight binding
# FLI1 = biological target: T1, FLI1 (Homo sapiens, UniProt Q01543 1-452); conditions: protein: recombinant; tags: N-terminal GST; dsDNA, one strand shown
# T1 sequence: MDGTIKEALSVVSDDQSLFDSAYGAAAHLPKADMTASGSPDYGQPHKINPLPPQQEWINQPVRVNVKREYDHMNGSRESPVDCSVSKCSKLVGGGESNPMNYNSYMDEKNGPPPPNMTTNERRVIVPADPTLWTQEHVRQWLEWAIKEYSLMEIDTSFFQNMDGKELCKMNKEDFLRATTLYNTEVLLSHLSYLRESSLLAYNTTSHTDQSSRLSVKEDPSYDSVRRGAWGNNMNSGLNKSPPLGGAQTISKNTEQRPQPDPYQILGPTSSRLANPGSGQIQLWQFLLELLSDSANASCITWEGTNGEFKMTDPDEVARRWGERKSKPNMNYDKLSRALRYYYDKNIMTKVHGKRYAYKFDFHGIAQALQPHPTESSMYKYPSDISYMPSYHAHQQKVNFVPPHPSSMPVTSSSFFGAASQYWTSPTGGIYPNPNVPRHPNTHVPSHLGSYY
# Summary of the method: (§1)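 Binding signal is given per hexamer as its read frequency for a factor divided by its frequency in the tag-only sample. GST-fused human transcription factors were expressed in yeast, captured on glutathione beads, barcoded with DNA and pooled with that sample, then incubated with 200 nmole of a 16-mer random double-stranded DNA library in Tris/NaCl/DTT/glycerol buffer for 30 min at room temperature. The pools were then washed, crosslinked, proximity-ligated, amplified by PCR and sequenced on an Illumina NextSeq500.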
# ELK1 = biological target: T2, ELK1 (Homo sapiens, UniProt P19419 1-428); conditions: protein: recombinant; tags: N-terminal GST; dsDNA, one strand shown
# T2 sequence: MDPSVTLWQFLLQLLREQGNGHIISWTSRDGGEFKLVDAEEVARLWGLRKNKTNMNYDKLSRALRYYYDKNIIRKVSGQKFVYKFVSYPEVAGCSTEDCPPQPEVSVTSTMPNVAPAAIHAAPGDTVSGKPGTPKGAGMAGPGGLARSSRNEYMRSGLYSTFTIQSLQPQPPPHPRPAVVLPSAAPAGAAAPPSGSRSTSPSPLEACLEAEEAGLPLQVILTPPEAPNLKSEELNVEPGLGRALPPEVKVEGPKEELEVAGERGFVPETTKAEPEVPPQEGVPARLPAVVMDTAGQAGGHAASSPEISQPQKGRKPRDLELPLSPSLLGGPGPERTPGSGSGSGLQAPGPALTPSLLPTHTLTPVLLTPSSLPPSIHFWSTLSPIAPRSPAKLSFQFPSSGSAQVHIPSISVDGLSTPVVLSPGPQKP
# Summary of the method: as §1
# GABPA = biological target: T3, GABPA (Homo sapiens, UniProt Q06546 1-454); conditions: protein: recombinant; tags: N-terminal GST; dsDNA, one strand shown
# T3 sequence: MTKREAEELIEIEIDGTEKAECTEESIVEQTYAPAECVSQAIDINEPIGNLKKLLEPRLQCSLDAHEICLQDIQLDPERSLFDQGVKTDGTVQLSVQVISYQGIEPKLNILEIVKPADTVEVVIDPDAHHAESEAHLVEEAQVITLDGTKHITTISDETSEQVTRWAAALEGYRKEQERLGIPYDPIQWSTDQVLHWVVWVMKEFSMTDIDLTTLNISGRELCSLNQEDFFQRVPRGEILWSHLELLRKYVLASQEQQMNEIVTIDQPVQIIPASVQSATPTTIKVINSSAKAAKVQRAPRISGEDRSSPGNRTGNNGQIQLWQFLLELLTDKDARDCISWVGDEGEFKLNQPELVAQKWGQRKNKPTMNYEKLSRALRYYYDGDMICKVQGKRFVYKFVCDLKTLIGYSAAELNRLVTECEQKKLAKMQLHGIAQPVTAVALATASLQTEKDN
# Summary of the method: as §1
# ERG = biological target: T4, ERG (Homo sapiens, UniProt P11308 1-479); conditions: protein: recombinant; tags: N-terminal GST; dsDNA, one strand shown
# T4 sequence: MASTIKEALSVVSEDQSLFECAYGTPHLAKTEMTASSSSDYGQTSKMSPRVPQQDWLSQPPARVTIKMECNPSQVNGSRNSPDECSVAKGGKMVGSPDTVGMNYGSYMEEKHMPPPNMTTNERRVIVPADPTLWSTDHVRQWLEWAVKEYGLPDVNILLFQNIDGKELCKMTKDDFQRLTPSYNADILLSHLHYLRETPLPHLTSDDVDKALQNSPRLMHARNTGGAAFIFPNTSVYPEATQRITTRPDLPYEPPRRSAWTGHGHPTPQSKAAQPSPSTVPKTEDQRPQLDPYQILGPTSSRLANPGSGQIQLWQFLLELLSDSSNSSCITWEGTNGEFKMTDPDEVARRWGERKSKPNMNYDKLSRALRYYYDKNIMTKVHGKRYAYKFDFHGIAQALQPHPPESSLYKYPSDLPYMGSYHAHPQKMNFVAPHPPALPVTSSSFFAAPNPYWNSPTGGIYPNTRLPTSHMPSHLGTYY
# Summary of the method: as §1
# ELF1 = ELF1 (Homo sapiens, UniProt P32519 1-619); conditions: protein: recombinant; tags: N-terminal GST; dsDNA, one strand shown
# Summary of the method: as §1
# EHF = biological target: T5, EHF (Homo sapiens, UniProt Q9NZC4 1-300); conditions: protein: recombinant; tags: N-terminal GST; dsDNA, one strand shown
# T5 sequence: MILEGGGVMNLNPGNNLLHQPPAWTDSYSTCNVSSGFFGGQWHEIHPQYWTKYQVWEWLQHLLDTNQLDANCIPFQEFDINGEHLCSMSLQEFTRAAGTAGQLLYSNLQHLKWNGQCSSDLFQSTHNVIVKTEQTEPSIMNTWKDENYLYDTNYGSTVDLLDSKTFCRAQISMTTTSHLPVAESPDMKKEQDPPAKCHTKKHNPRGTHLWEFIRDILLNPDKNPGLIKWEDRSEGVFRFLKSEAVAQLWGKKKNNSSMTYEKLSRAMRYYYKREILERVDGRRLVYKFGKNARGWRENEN
# Summary of the method: as §1
# SPI1 = SPI1 (Homo sapiens, UniProt P17947 1-270); conditions: protein: recombinant; tags: N-terminal GST; dsDNA, one strand shown
# Summary of the method: as §1
# SPIB = SPIB (Homo sapiens, UniProt Q01892 1-262); conditions: protein: recombinant; tags: N-terminal GST; dsDNA, one strand shown
# Summary of the method: as §1
# ELK3 = biological target: T6, ELK3 (Homo sapiens, UniProt P41970 1-407); conditions: protein: recombinant; tags: N-terminal GST; dsDNA, one strand shown
# T6 sequence: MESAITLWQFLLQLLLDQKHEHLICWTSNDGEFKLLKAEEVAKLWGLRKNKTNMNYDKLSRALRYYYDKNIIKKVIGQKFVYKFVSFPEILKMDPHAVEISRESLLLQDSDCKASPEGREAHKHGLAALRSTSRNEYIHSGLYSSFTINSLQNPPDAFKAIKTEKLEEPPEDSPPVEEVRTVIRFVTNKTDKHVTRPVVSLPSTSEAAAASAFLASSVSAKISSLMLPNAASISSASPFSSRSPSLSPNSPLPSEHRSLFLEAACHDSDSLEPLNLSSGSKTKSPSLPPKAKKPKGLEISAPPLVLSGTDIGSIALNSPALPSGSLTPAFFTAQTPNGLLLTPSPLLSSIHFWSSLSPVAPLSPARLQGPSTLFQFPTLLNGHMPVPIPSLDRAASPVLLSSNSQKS
# Summary of the method: as §1
# FEV = biological target: T7, FEV (Homo sapiens, UniProt Q99581 1-238); conditions: protein: recombinant; tags: N-terminal GST; dsDNA, one strand shown
# T7 sequence: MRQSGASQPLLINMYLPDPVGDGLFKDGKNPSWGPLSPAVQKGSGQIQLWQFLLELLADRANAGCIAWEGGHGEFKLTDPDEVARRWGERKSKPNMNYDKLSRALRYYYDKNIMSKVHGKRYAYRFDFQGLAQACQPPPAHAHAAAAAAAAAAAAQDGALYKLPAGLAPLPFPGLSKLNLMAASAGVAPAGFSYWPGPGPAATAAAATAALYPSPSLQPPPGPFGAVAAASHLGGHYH
# Summary of the method: as §1
# ETV5 = ETV5 (Homo sapiens, UniProt P41161 1-510); conditions: protein: recombinant; tags: N-terminal GST; dsDNA, one strand shown
# Summary of the method: as §1
# HSF1 = HSF1 (Homo sapiens, UniProt Q00613 1-529); conditions: protein: recombinant; tags: N-terminal GST; chain copies: 3; dsDNA, one strand shown
# Summary of the method: as §1
# SPIC = biological target: T8, SPIC (Homo sapiens, UniProt Q8N5J4 1-248); conditions: protein: recombinant; tags: N-terminal GST; dsDNA, one strand shown
# T8 sequence: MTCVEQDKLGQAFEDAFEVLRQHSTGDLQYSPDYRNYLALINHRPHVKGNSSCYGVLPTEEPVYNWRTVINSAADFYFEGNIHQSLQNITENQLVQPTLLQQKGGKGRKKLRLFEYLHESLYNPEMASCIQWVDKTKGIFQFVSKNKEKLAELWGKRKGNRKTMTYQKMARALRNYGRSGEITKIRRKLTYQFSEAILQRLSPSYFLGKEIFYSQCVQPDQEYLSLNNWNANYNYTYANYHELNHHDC
# Summary of the method: as §1
# ELF4 = ELF4 (Homo sapiens, UniProt Q99607 1-663); conditions: protein: recombinant; tags: N-terminal GST; dsDNA, one strand shown
# Summary of the method: as §1
# ELK4 = biological target: T9, ELK4 (Homo sapiens, UniProt P28324-2 1-405); conditions: protein: recombinant; tags: N-terminal GST; dsDNA, one strand shown
# T9 sequence: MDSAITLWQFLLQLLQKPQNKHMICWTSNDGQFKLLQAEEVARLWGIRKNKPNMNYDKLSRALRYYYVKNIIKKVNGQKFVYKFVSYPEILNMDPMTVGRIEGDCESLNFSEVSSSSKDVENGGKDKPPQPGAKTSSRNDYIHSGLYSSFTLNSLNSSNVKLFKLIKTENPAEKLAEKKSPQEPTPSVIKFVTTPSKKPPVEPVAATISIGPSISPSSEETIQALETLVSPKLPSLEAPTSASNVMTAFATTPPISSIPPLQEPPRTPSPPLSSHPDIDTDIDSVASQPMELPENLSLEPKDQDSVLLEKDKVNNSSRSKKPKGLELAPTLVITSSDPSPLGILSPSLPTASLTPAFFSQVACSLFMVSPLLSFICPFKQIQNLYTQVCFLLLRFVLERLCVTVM
# Summary of the method: as §1
# ETV2 = biological target: T10, ETV2 (Homo sapiens, UniProt O00321 1-342); conditions: protein: recombinant; tags: N-terminal GST; dsDNA, one strand shown
# T10 sequence: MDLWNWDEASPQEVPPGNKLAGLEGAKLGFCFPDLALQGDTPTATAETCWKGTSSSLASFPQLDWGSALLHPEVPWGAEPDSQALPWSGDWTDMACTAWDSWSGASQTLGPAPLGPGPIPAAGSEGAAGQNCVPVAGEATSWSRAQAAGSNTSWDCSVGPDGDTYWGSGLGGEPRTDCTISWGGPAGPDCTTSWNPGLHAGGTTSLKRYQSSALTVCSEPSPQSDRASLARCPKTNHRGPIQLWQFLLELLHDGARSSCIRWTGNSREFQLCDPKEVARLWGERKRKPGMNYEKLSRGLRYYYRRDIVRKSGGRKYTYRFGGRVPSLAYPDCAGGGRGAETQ
# Summary of the method: as §1
# ELF3 = biological target: T11, ELF3 (Homo sapiens, UniProt P78545 1-371); conditions: protein: recombinant; tags: N-terminal GST; dsDNA, one strand shown
# T11 sequence: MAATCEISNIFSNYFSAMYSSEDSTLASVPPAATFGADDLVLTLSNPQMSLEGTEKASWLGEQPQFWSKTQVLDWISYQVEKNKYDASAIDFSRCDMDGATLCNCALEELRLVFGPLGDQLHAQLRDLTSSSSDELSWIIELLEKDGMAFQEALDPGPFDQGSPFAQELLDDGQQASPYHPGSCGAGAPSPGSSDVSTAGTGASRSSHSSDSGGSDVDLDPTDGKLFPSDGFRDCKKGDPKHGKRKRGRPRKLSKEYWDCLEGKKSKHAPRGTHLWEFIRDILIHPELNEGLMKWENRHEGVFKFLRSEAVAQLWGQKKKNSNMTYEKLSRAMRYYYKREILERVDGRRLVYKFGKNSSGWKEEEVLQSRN
# Summary of the method: as §1
# CRX = CRX (Homo sapiens, UniProt O43186 1-299); conditions: protein: recombinant; tags: N-terminal GST; dsDNA, one strand shown
# Summary of the method: as §1
# ETV1 = ETV1 (Homo sapiens, UniProt P50549 1-477); conditions: protein: recombinant; tags: N-terminal GST; dsDNA, one strand shown
# Summary of the method: as §1
# Sequence of ELF1 (P32519 whole entry): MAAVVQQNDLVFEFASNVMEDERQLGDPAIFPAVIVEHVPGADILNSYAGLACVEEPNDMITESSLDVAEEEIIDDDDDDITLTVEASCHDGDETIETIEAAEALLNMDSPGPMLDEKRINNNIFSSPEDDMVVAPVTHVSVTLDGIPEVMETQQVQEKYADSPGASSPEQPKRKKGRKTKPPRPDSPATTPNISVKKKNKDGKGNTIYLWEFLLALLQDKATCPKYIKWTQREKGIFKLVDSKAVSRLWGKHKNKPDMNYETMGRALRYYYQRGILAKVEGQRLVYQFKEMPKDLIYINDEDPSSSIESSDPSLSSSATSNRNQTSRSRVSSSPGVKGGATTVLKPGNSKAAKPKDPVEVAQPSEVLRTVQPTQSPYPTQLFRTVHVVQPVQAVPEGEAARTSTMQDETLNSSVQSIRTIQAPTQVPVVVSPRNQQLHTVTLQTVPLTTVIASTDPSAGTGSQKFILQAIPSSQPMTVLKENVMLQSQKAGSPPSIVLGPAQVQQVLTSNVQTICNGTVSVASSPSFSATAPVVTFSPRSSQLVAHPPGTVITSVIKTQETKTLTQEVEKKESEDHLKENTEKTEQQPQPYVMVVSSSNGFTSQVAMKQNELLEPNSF
# Sequence of CRX (O43186 whole entry): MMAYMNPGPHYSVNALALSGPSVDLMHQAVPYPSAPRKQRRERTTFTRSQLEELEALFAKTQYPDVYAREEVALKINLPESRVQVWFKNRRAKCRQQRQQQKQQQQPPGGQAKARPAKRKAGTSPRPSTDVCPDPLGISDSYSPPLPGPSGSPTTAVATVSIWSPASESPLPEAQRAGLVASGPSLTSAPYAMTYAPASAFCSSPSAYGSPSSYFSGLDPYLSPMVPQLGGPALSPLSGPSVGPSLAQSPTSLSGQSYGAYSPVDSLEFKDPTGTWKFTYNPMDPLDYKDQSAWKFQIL
# Sequence of ELF4 (Q99607 whole entry): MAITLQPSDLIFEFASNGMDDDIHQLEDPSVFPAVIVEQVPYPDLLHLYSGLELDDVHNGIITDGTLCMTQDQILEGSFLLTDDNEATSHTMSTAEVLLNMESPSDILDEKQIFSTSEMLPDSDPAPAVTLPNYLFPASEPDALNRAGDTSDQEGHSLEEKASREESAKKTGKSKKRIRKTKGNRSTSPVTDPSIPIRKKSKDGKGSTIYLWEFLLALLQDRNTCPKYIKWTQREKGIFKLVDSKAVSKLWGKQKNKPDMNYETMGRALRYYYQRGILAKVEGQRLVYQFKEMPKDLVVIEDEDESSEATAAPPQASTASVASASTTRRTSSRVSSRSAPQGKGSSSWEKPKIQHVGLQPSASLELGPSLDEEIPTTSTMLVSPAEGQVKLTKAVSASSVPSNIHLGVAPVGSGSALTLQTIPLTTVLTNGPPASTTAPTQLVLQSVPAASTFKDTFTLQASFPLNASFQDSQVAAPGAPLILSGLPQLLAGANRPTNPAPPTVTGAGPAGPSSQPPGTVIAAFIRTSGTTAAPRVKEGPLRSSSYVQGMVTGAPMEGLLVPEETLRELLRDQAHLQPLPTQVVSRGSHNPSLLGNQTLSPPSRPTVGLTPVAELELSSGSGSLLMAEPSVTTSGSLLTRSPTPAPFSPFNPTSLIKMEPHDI
# Sequence of HSF1 (Q00613 whole entry): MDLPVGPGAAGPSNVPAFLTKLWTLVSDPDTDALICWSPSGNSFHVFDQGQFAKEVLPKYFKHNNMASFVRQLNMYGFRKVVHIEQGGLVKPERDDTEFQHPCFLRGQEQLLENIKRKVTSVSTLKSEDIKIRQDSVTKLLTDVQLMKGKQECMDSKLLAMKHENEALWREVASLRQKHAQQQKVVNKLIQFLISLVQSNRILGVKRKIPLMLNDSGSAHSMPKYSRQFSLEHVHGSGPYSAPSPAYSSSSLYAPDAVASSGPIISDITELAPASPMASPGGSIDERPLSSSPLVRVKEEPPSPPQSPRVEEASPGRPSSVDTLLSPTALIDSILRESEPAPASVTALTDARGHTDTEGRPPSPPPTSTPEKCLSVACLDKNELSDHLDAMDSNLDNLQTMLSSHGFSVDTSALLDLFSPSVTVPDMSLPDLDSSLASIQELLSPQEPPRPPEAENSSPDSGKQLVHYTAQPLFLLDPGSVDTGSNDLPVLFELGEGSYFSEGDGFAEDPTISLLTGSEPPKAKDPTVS
# Sequence of ETV5 (P41161 whole entry): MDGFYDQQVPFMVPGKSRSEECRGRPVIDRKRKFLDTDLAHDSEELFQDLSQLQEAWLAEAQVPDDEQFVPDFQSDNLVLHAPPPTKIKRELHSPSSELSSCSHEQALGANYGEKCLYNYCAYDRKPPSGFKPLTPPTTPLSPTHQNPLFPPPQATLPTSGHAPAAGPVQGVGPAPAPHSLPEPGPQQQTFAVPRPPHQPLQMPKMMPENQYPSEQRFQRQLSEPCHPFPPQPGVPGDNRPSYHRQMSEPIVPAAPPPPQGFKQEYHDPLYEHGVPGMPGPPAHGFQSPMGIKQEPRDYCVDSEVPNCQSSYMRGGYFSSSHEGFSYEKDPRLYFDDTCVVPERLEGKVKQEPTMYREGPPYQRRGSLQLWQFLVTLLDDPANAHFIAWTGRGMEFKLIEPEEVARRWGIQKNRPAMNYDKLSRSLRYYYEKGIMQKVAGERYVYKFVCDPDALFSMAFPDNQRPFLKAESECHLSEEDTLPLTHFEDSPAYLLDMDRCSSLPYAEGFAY
# Sequence of SPIB (Q01892 whole entry): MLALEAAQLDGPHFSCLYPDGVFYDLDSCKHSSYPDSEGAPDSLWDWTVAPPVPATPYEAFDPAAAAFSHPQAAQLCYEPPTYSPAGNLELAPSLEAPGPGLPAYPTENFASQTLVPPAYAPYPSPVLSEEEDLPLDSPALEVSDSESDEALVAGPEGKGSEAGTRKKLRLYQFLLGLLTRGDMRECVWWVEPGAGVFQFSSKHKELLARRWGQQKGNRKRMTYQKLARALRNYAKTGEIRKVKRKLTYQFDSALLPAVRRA
# Sequence of ETV1 (P50549 whole entry): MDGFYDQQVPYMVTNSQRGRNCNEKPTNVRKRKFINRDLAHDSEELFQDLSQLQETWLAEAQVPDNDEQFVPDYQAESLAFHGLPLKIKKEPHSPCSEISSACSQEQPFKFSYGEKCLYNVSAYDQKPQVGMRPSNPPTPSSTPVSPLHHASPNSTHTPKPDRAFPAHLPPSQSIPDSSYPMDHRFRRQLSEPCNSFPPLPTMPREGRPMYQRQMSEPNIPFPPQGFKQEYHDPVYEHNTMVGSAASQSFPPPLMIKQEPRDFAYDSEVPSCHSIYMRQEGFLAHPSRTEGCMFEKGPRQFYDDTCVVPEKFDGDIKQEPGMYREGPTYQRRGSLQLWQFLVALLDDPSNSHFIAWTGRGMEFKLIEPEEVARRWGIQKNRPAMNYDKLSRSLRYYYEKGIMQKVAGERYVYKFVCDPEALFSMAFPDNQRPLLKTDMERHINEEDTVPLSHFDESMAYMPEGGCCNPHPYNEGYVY
sequence,measurement,setting,value
CTGCTA,binding signal,FLI1,"1.38 fold enrichment (6-mer frequency, TF over GST control)"
same,binding signal,ELK1,"1.53 fold enrichment (6-mer frequency, TF over GST control)"
same,binding signal,GABPA,"1.46 fold enrichment (6-mer frequency, TF over GST control)"
same,binding signal,ERG,"1.39 fold enrichment (6-mer frequency, TF over GST control)"
same,binding signal,ELF1,"1.47 fold enrichment (6-mer frequency, TF over GST control)"
same,binding signal,EHF,"1.5 fold enrichment (6-mer frequency, TF over GST control)"
same,binding signal,SPI1,"1.53 fold enrichment (6-mer frequency, TF over GST control)"
same,binding signal,SPIB,"1.43 fold enrichment (6-mer frequency, TF over GST control)"
same,binding signal,ELK3,"1.42 fold enrichment (6-mer frequency, TF over GST control)"
same,binding signal,FEV,"1.47 fold enrichment (6-mer frequency, TF over GST control)"
same,binding signal,ETV5,"1.56 fold enrichment (6-mer frequency, TF over GST control)"
same,binding signal,HSF1,"1.37 fold enrichment (6-mer frequency, TF over GST control)"
same,binding signal,SPIC,"1.5 fold enrichment (6-mer frequency, TF over GST control)"
same,binding signal,ELF4,"1.42 fold enrichment (6-mer frequency, TF over GST control)"
same,binding signal,ELK4,"1.68 fold enrichment (6-mer frequency, TF over GST control)"
same,binding signal,ETV2,"1.49 fold enrichment (6-mer frequency, TF over GST control)"
same,binding signal,ELF3,"1.67 fold enrichment (6-mer frequency, TF over GST control)"
same,binding signal,CRX,"1.36 fold enrichment (6-mer frequency, TF over GST control)"
same,binding signal,ETV1,"1.64 fold enrichment (6-mer frequency, TF over GST control)"
